# Screens (PubChem)
# GLS inhibitor: blocks human kidney-isoform glutaminase activity; Potency, µM (doses to about 45.5 µM), without a hit: at the top dose activity change, negative = inhibition, usual class: inhibitors; GLS enzymatic activity, qHTS titration; 0.21% of 410,000 active; AID 624170; O94925; note: potency is the fitted concentration of half-maximal effect; % is set by controls: 0 for no effect and ±100 for the full control effect
#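 Glutamate formation by hKGA was monitored fluorometrically using coupled glutamate oxidase, HRP and Amplex Red. Substrate was added as 1 mM L-glutamine solution; incubation was 30 min at RT after an initial read.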
# PI4K2A block: PI4K2A (human) kinase inhibition | activity change, negative = inhibition, % at 76.9 µM | purified PI4K2A, ADP-Glo luminescence, 1 h; active compounds read low | AID 1346378 | Q9BTU6 | 0.13% of 420,000 active; in the data active = activity change below about -50%; inconclusive = mostly about -30% to -49%;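 note: -100% = wells without enzyme as full effect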
#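 PI4K2A activity was measured by ADP-Glo luminescence: enzyme (4 ug/mL stock) and phosphatidylinositol (1.2 mM stock) in Tris pH 7.5/MgCl2/EGTA/Triton X-100 buffer were reacted with ATP (300 microM stock) for one hour at ambient temperature.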
# CCT modulator: cytosolic chaperonin activity modulation; 0.3% of 360,000 active; activity change, % (no concentration beside the values), hits read low; purified chaperonin ATPase assay, HTRF ADP detection, 30 min; in the data active = activity change below about -30%; note: % is set by controls: 0 for no effect and ±100 for the full control effect
#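 Nucleotide hydrolysis assay: TRiC at 20–40 nM final (set by batch activity) with 10 uM ATP, 30 min at 37 °C, in presence of 76 uM compound. Detection by competitive ADP HTRF, 30 min ambient.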
# Tb PGK inh: inhibitors of T. brucei phosphoglycerate kinase | P07378 | PGK/GAPDH coupled, Kinase-Glo luminescence, 60 min | Potency, µM (highest dose often 57.5 µM), for inactives: at the top dose activity change, negative = inhibition, actives largely listed as inhibitors | 0.043% of 380,000 active | AID 602233; note: potency is the fitted concentration of half-maximal effect; % is set by controls: 0 for no effect and ±100 for the full control effect; nearly all actives have a fitted effect of over 60% in size
# Target sequence (P07378 whole entry, looked up): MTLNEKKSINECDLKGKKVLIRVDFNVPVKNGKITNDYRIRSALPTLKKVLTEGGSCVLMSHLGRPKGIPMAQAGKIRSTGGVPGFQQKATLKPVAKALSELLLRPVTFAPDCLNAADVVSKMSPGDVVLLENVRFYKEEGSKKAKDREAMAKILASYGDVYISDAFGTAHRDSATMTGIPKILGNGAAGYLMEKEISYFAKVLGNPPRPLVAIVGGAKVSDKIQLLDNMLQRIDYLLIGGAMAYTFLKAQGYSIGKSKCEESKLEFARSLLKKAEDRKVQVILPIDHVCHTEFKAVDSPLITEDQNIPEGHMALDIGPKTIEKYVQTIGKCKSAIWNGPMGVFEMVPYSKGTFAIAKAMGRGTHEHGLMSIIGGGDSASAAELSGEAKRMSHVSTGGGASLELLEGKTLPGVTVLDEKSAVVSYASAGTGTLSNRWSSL
#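 Recombinant glycosomal PGK reaction used 1,3-bisphosphoglycerate generated in-well by GAPDH (100nM final) in 100mM TEA pH 7.6, 5mM MgCl2, 0.01% Tween-20. After 60 minutes at room temperature, ATP was read by Kinase-Glo Plus luminescence end-point.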
# PINK1 modulator: PINK1 expression modulation; PINK1 immunofluorescence, high-content cytometry, 24 h; Potency, µM (top dose mostly 76.6 µM), inactives show at the highest dose activation (PINK1 increase), actives largely listed as activators; 0.2% of 410,000 active; active = well fitted activation curve with a large enough effect; inconclusive = small, poorly fitted or top-dose-only effect; cell line not stated here; note: potency is the fitted concentration of half-maximal effect; % of control where 0% means no effect; nearly all actives have a fitted effect of over 65% in size
#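 Decision-based qHTS: stable cells, 24 h exposure to five compound concentrations, CCCP as control. Fixed cells stained for PINK1 plus nuclear, mitochondrial and cell markers, cytometer read.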
# * = called active by the depositor; i = inactive; ? = inconclusive; . = no result given; [ ] = remark or other dose. In the library only some 0.78% were active in any assay of this set; here they are far more common. Unless noted, calls come from the whole dose curve; as a rule, active = well fitted curve in the direction sought with a large enough effect; inconclusive = small, poorly fitted or top-dose-only effect, or another doubt; inactive = no such curve, though single readings can be large; an effect the other way counts as inactive or inconclusive.
SMILES,GLS inhibitor,PI4K2A block,CCT modulator,Tb PGK inh,PINK1 modulator
COc1ccc(CCNC(=O)C2CCN(S(=O)(=O)c3cccc4cccnc34)CC2)cc1OC,10%,-6,-46*,-1%,-1%
COc1cc(/C=N/NC(=O)Cn2cnc3ccccc3c2=O)ccc1O,20µM*,-1,-3,2%,-1%
COc1ccc(NC(=O)CCC(=O)c2cc(C)sc2C)cc1,-3%,1,-43*,1%,-1%
O=C(NC(NC(=S)Nc1cccc(Cl)c1)C(Cl)(Cl)Cl)OCc1ccccc1 (centres undefined),1%,0,2,3%[11.5 µM],7.9µM*
CN(C)c1ccc(O)c2c1CC1CC3C(N(C)C)C(=O)C(C(N)=O)=C(O)[C@@]3(O)C(=O)C1=C2O (some centres undefined),56%,1,2,1%,2%
COC(=O)c1ccc(C(=O)NCC2Cc3cccc(-c4ccc(C(=O)OC)cn4)c3O2)cc1 (centres undefined),.,.,.,.,-1%
Cc1ccc(OCC(=O)c2c(N)n(C)c(=O)n(C)c2=O)c([N+](=O)[O-])n1,14µM*,-15,-1,?,-1%
N#C/C(=C\c1ccc(O)c(O)c1)C(=O)N1CCCC1,?,-2,-1,-5%,0%
O=C(O)c1ccc2nc(-c3cc4cccc(O)c4oc3=O)[nH]c2c1,?,-54*,.,.,1%
O=C(Nc1ccc2c(c1)OCCO2)c1ccc(Br)c(S(=O)(=O)N2CCOCC2)c1,13%,-1,1,-6%,1%
CCN1CCCC1CNCc1cc2ccc(SC)cc2nc1-c1cc(OC)ccc1OC (centres undefined),.,.,.,.,0%
Cc1ccc2[nH]c3ccccc3c(=O)c2c1,-16%,9,-2,-8%,6%
CC(C)(C)c1ccc(S(=O)(=O)N[C@H]2CC[C@@H](n3cc(C(=O)N4CCCC4)nn3)CC2)cc1,.,.,.,.,0%
Cn1cc(CN2CCC(C3(c4ccccn4)NC(=O)N(CC4CCCO4)C3=O)CC2)c2ccccc21 (centres undefined),.,.,.,.,-1%
C=Cc1ccc(C(=O)N2CCc3c(cnc(C)c3CNC(=O)c3ccc4c(c3)OCO4)C2)cc1,.,.,.,.,-1%
Cc1nc(N2CCc3ccccc3C2)[nH]c(=O)c1CCC(C)C,14%,13,-2,-3%,11µM*
Nc1nc(N2CCN(C(=O)c3ccco3)CC2)nc2ccc(Br)cc12,1%,5,1,8.9µM*,-3%
CO/N=C1/CC2(CC3CC(C/C=C(/C)CC(C)/C=C\C=C4\COC5C(O)C(C)=CC(C(=O)O3)C45O)O2)OC(/C(C)=C/C(C)C)C1C (centres undefined),-2%,.,.,.,.
CSc1nnc(CNC(=O)c2c(-c3ccccc3)noc2C)n1-c1ccc(F)cc1,.,.,.,.,1%
CC1(C)O[C@@H]2[C@H](O1)[C@@H](CO)O[C@H]2n1cnc2c(=O)[nH]cnc21,-4%,-2,-49*,-1%,0%
COc1cc(CN2CCN(C(c3ccccc3)c3ccccc3)CC2)cc(OC)c1OC,-4%,-3,-3,-10%,17%
COc1ccc(NC(=O)NC(C)c2ccncc2)cc1OC (centres undefined),-8%,-6,-3,-4%,11µM*
Cc1cc(C)nc(S[C@H]2C[C@@H](C(=O)N3CCN(c4ccccc4F)CC3)N(Cc3ccccc3C(F)(F)F)C2)n1,.,.,.,.,0%
NS(=O)(=O)c1ccc(NCc2c(F)cccc2Cl)cc1,7%,-4,0,i,5%[38.3 µM]
Cc1nonc1NC(=O)CSc1nc2cc(Cl)ccc2c2c1CCCC2,-12%,1,-5,i,?
SMILES,GLS inhibitor,PI4K2A block,CCT modulator,Tb PGK inh,PINK1 modulator
O=C(O)C1OC(Oc2c(-c3ccc(O)c(O)c3)oc3cc(O)cc(O)c3c2=O)C(O)C(O)C1O (centres undefined),32%,-4,-1,25µM*,1%
CO[C@H]1[C@@H](O)[C@H](N)[C@@H](O[C@H]2O[C@@H]([C@H](C)N)CC[C@H]2N)[C@H](O)[C@@H]1N(C)C(=O)CN,1%,.,.,.,.
Cn1c(CCNC(=O)C2CC23CCN(C(=O)C2=CCCC2)CC3)nc2ccccc21 (centres undefined),.,.,.,.,0%
O=C(Nc1nccs1)c1ccc(-c2ccc([N+](=O)[O-])cc2)o1,1%,-4,-1,i,35µM*
Cc1nc(N2CCOCC2)[nH]c(=O)c1CCC(C)C,-1%,-2,-2,-10%,-20%[38.3 µM]
Cn1nc(C(=O)OCC(=O)NCCc2ccccc2)c2ccccc2c1=O,7%,-2,-32*,0%,0%
CN(C)c1cc[n+](CC(=O)c2ccc(-c3ccccc3)cc2)cc1,8%,-7,-1,i,25µM*
Cc1c(C(=O)N2CCCC(c3ccccc3)C2)sc2ncnc(NCCc3ccccn3)c12 (centres undefined),.,.,.,.,0%
COc1ccc(OC)c(N2C(=O)[C@@H]3C(c4ccccc4Cl)=NO[C@@H]3C2=O)c1,11µM*,-15,2,13µM*,0%
Cn1c(N)c(C(=O)COC(=O)c2cc(-c3ccco3)nc3ccccc23)c(=O)n(C)c1=O,7.9µM*,?,0,-24%,1%
CCC(C)NC(=O)c1ccc2nc(Cc3ccc(OC)cc3)oc2c1 (centres undefined),0%,53,-1,8%,2%
N#CC(C#N)=Cc1cnc(N2CCN(c3ccccc3)CC2)s1,9%,5,1,-5%,32µM*
O=C(Nc1nccs1)c1ccc(-c2ccc(Cl)cc2)o1,-6%,4,-2,-6%,4%
CC(NC(=O)c1cc(F)ccc1F)c1nnc2n1CCN(Cc1ccccc1O)CC2 (centres undefined),.,.,.,.,0%
C#CCC(Cc1cnc2nc(N)nc(N)c2n1)c1ccc(C(=O)N[C@@H](CCC(=O)O)C(=O)O)cc1 (some centres undefined),-2%,.,.,.,.
O=C1Cc2cccc(=O)c(O)c2C(=O)O1,4µM*,-6,0,?,2%
COC(=O)c1ccc(NC(=S)NC2CCCCC2)cc1,-3%,0,-2,-8%,7%[38.3 µM]
CCCCCCCn1c2c(c(=N)c3c1CCC3)CCCC2,11%,-1,2,i,11µM*
CC(C)NC(=O)c1ccc2c3n(nc2c1)-c1ccccc1CO3,2%,-63*,-1,?,2%
COc1ccccc1CCNc1ncnc2sc(C(=O)N3CCCC3)c(C)c12,.,.,.,.,0%
O=C(c1cnn2cccnc12)N1CCOc2ccc(C(O)C(c3ccccc3)c3ccccc3)cc2C1 (centres undefined),.,.,.,.,1%
Oc1ccc(/C=N\Nc2cc(N3CCOCC3)nc(N3CCOCC3)n2)c(O)c1,4%,2,-52*,-4%,12%
CCOc1ccc(C(=O)COC(=O)c2cc(=O)[nH]c3ccccc23)cc1,5%,1,-1,-5%,6%
CN(C)/C=C1\C(=O)N(c2ccc([N+](=O)[O-])cc2)N=C1c1ccccc1,16%,-51*,-2,-2%,2%
COC(=O)CC(NC1CCN(c2nc(C)c3cc4c(cc3n2)CCC4)CC1)C(=O)OC (centres undefined),.,.,.,.,0%
Cc1ccc(-c2ccnc(-n3ncc(C(=O)N(C)CC4CCCN(C)C4)c3C)n2)o1 (centres undefined),.,.,.,.,1%
CC1CCC(NC(=O)C2CCN(c3nc4ccccc4s3)CC2)CC1 (centres undefined),-1%,0,-36*,-8%,16%
CC(CNC(=O)CCC(=O)N1CCOc2ccc(Cl)cc21)c1ccccc1 (centres undefined),0%,12,-66*,-16%,3%
CC1(C)S[C@@H]2[C@H](NC(=O)C(C(=O)Oc3ccc4c(c3)CCC4)c3ccccc3)C(=O)N2[C@H]1C(=O)O (some centres undefined),7.9µM*,.,.,.,.
